The values below come from PubChem BioAssay (NCI).

Among the test systems are HCT-15 colon; HT29 colon; SNB-75 CNS; SNB-19 CNS; U251 CNS; PC-3 prostate; SK-MEL-5 melanoma; UACC-62 melanoma; LOX IMVI melanoma; SK-MEL-28 melanoma; SK-MEL-2 melanoma; EKVX NSCLC; SN12C renal; UO-31 renal; TK-10 renal; ACHN renal; CAKI-1 renal; A498 renal; CCRF-CEM leukemia; MOLT-4 leukemia.
Holding throughout (experiment): NCI-60 one-dose screen, 48 h (100 = growth as untreated, 0 = no growth, -100 = all killed)
What all share (conditions): 10 µM unless noted

This is part of a sample that, as a whole, favours compounds with a hit. Of some 83,000 tested, about 20% had one in any assay.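 Treatment: one concentration, 48 hours, 96-well format. Scoring: percent growth, with anything below 10 considered active.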 A number with no mark means an inactive call. The source made the active and inactive calls.

For `COc1cc(-c2[nH]ncc2Nc2ccc(Cl)cc2)cc(OC)c1OC`, the growth was 59.7% with HCT-15 colon; 74.2% in the test on HT29 colon; 59.8% in the test on SNB-75 CNS; 74.2% in the test with SNB-19 CNS; 68.9% in the test with U251 CNS; 59.9% in the test with PC-3 prostate. Besides, the growth in the test with SK-MEL-5 melanoma was 43.6%; with UACC-62 melanoma, 40%; in the test on LOX IMVI melanoma, 55.8%; in the test on SK-MEL-28 melanoma, 82.1%; in the test on SK-MEL-2 melanoma, 112%; with EKVX NSCLC, 45.4%. In addition, the growth was 89.9% in the test with SN12C renal; 42.9% with UO-31 renal; 67.8% with TK-10 renal; 78.9% in the test with ACHN renal; -14.8% (active) in the test on CAKI-1 renal; 68.9% in the test with A498 renal. Moreover, the growth in the test on CCRF-CEM leukemia is 54.9%; in the test on MOLT-4 leukemia it was 50.9%.

As to `Cc1[nH]c(C(=O)Nc2nc3ccc(NC(=O)CCN)cc3s2)c(Cl)c1Cl`, the growth is 83.2% in the test with HCT-15 colon; 88.9% in the test with HT29 colon; 81.6% with SNB-75 CNS; 78.6% in the test with SNB-19 CNS; 47.1% in the test with U251 CNS; 65.5% in the test with PC-3 prostate. Besides, the growth in the test on SK-MEL-5 melanoma is 83.8%; in the test on UACC-62 melanoma it was 44.4%; with LOX IMVI melanoma, 19.7%; in the test with SK-MEL-28 melanoma it was 97.8%; in the test with SK-MEL-2 melanoma it was 96.4%; with EKVX NSCLC it was 76.3%. In addition, the growth was 65.4% in the test with SN12C renal; 80.4% in the test with UO-31 renal; 113% in the test with TK-10 renal; 43.2% with ACHN renal; 31.5% in the test with CAKI-1 renal; 65.3% with A498 renal. The growth is 15.3% in the test on CCRF-CEM leukemia and 12.9% in the test on MOLT-4 leukemia.

For the compound `COc1ccc(-c2cc(-c3cc(OC)c(OC)c(OC)c3)c(C#N)c(=O)n2CCCCC(=O)O)cc1`, the growth in the test on HCT-15 colon was 77.3%; with HT29 colon, 99.4%; in the test with SNB-75 CNS, 51.8%; with SNB-19 CNS, 96.3%; in the test on U251 CNS, 91.5%; in the test on PC-3 prostate, 90.9%. Moreover, the growth with SK-MEL-5 melanoma was 93.6%; in the test with UACC-62 melanoma it was 89.8%; in the test on LOX IMVI melanoma it was 78.6%; in the test on SK-MEL-28 melanoma, 112%; in the test on SK-MEL-2 melanoma it was 107%; with EKVX NSCLC, 98.5%. Moreover, the growth is 90.6% in the test on SN12C renal; 65.7% in the test on UO-31 renal; 112% in the test with TK-10 renal; 91.2% in the test with ACHN renal; 70.9% with CAKI-1 renal; 85.6% in the test on A498 renal. The growth with CCRF-CEM leukemia is 85.3%; in the test on MOLT-4 leukemia it was 105%.

With `COC(=O)c1[nH]nc(OC)c1C1(C(C#N)c2nc3ccccc3s2)CCCc2ccccc21` (stereo not given), the growth was 102% in the test with HCT-15 colon; 95.8% with HT29 colon; 86.4% with SNB-75 CNS; 96.7% with SNB-19 CNS; 96.5% in the test on U251 CNS; 79.5% with PC-3 prostate. The growth in the test with SK-MEL-5 melanoma was 97.8%; in the test with UACC-62 melanoma, 79.6%; with LOX IMVI melanoma, 95%; in the test with SK-MEL-28 melanoma, 78.9%; in the test on SK-MEL-2 melanoma it was 88.7%; with EKVX NSCLC, 88.5%. The growth was 86% with SN12C renal; 72.4% with UO-31 renal; 139% in the test with TK-10 renal; 89.1% in the test on ACHN renal; 94.5% with CAKI-1 renal; 109% in the test on A498 renal. The growth with CCRF-CEM leukemia is 96.5%; in the test on MOLT-4 leukemia, 102%.

For the compound `Clc1ccc(CNc2ccc3nc(CCC4CCCCC4)[nH]c3c2)cc1`, the growth in the test on HCT-15 colon was 9.61% (active); in the test on HT29 colon it was 4.9% (active); with SNB-75 CNS, 77.2%; with SNB-19 CNS, 71.1%; in the test with U251 CNS, 43.8%; in the test on PC-3 prostate, 46.7%. Besides, the growth in the test on SK-MEL-5 melanoma was 0.653% (active); with UACC-62 melanoma, 67.4%; in the test with LOX IMVI melanoma, 72%; in the test with SK-MEL-28 melanoma it was 42%; with SK-MEL-2 melanoma it was 85.6%; in the test on EKVX NSCLC, 75.6%. Further, the growth was 59.1% in the test on SN12C renal; 29.9% with UO-31 renal; 83.6% with TK-10 renal; 76.6% in the test with ACHN renal; 50.4% with CAKI-1 renal; 45.8% in the test with A498 renal. Moreover, the values for the growth in the test with CCRF-CEM leukemia and with MOLT-4 leukemia were 41.4% and 39.1%, respectively.

Take `N#CC(Cc1cccc2ccccc12)c1cc2ccccc2[nH]1` (stereo not given): the growth in the test with HCT-15 colon is 88%; in the test on HT29 colon, 95.7%; in the test on SNB-75 CNS, 88.3%; in the test with SNB-19 CNS it was 98.2%; with U251 CNS, 92.3%; in the test with PC-3 prostate it was 74.8%. Also, the growth in the test with SK-MEL-5 melanoma was 95.6%; with UACC-62 melanoma it was 70%; in the test on LOX IMVI melanoma, 90.9%; with SK-MEL-28 melanoma, 102%; in the test on SK-MEL-2 melanoma, 113%; in the test with EKVX NSCLC it was 94.1%. For the same compound, the growth is 90.2% in the test with SN12C renal; 51.9% in the test on UO-31 renal; 108% with TK-10 renal; 95.2% in the test with ACHN renal; 73.7% in the test with CAKI-1 renal; 112% in the test on A498 renal. Also, the growth with CCRF-CEM leukemia is -47% (active); in the test with MOLT-4 leukemia, 78.2%.

For `CCOC(=O)c1c(-c2ccc(OC)cc2)c(C#N)c2c(C#N)c(N)nn2c1N`, the growth in the test on HCT-15 colon was 22.6%; in the test with HT29 colon, 6.58% (active); with SNB-75 CNS, 43.4%; in the test on SNB-19 CNS, 31.2%; with U251 CNS, 15.8%; with PC-3 prostate it was 40%. Besides, the growth was 19.3% in the test with SK-MEL-5 melanoma; 13.1% in the test on UACC-62 melanoma; 28.3% in the test on LOX IMVI melanoma; 44.8% in the test on SK-MEL-28 melanoma; 3.6% (active) with SK-MEL-2 melanoma; 41.1% with EKVX NSCLC. Further, the growth in the test with SN12C renal is 40.8%; in the test with UO-31 renal it was 47.6%; with TK-10 renal it was 57.7%; in the test with ACHN renal, 53.3%; in the test on CAKI-1 renal, 39.8%; in the test on A498 renal, -7.96% (active). Moreover, the growth is 5.96% (active) with CCRF-CEM leukemia and 10% with MOLT-4 leukemia.

For the compound `Cc1ccc(C(=O)N(CCCN)[C@@H](c2nc3cc(Cl)ccc3c(=O)n2Cc2ccccc2)C(C)C)cc1`, the growth is -50% (active) in the test with HCT-15 colon; 0.611% (active) in the test with HT29 colon; -18.7% (active) in the test on SNB-75 CNS; 5.11% (active) in the test on SNB-19 CNS; -65% (active) with U251 CNS; 16.4% in the test with PC-3 prostate. Moreover, the growth in the test with SK-MEL-5 melanoma is -94.2% (active); with UACC-62 melanoma, -79.6% (active); in the test on LOX IMVI melanoma it was -90% (active); with SK-MEL-28 melanoma it was -31% (active); in the test with SK-MEL-2 melanoma, -43% (active); in the test with EKVX NSCLC, -7.16% (active). Further, the growth in the test on SN12C renal is -15.6% (active); in the test on UO-31 renal, 5.01% (active); with TK-10 renal, -33.5% (active); with ACHN renal, -28.3% (active); in the test with CAKI-1 renal, 4.04% (active); with A498 renal, -4.18% (active). In addition, the figures for the growth in the test with CCRF-CEM leukemia and in the test with MOLT-4 leukemia were 1.72% (active) and -29.3% (active), respectively.
